In all, about 360,000 compounds went through this assay and about 17,000 (4.7%) were called active. Not shown: some 5% with an inconclusive outcome. Only a selection was taken, and actives are over-represented in it overall. Values without a mark were called inactive. No stated cut-off is given here; in the data, active means activity change below about -50%; inconclusive means mostly about -30% to -49%; inactive means weaker than that.
On the % scale 0 is the no-effect control and ±100 the full control effect.

This assay is described as follows: qHTS for Inhibitors of Inflammasome Signaling: IL-1-beta AlphaLISA Primary Screen. To be noted: THP-1 LPS/ATP IL-1B secretion, 16 h; at 57.5 µM, active compounds read low. In outline:
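THP-1 cells pretreated 1 hr with compounds (up to 57.5 uM final), then stimulated with LPS (250 ng/mL final) plus ATP (1.25 mM final); secreted IL-1B measured by AlphaLISA after 16 hr, decreased signal indicating inhibition.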
On the technique in general: Quantitative high-throughput screening tests each substance at several concentrations.
With `CCNC(=O)N(CC)C[C@H]1N[C@@](CC)(C(=O)OC)[C@H]2C(=O)N(Cc3ccccc3)C(=O)[C@@H]12`, the activity change was 36%.
`CCc1ccc(C2C(C#N)=C(N)Oc3n[nH]c(CC(=O)OC)c32)cc1` (centres undefined): the activity change was -9.71%.
For the compound `CC(=O)NCc1ccc(-c2csc(NC(=O)CCCc3nc4ccccc4c(=O)[nH]3)n2)cc1`, the activity change is -3.36%.
Then `CCc1ccc(-c2nn(-c3ccccc3)cc2CSC(=N)N)cc1`, with -102% (active).
For `Clc1cccc(-c2nc(NCC3CCCO3)c3ccccc3n2)c1` (centres undefined), the activity change was -76.8% (active).
The value for `CC1(C)CN(CCc2ccccc2)C(=O)[C@H]1CC(=O)Nc1ccc(Br)cc1` was 0%; that for `CSc1ncc(Sc2ccccc2)c(C(=O)O)n1` was 5.96%; that for `CCN1CCN(c2ccc([N+](=O)[O-])cc2C(=O)c2ccc(Cl)cc2)CC1` was -7.81%.
Then `O=C(Nc1cccc(NC(=O)c2cccc(F)c2)c1)c1ccccc1`, with 15.3%; and `COCCNC(=O)CSc1nc2sccc2c(=O)n1-c1ccccc1`, with 14%; and `CCOC(=O)C1(CCOc2ccccc2)CCN(C(=O)c2cncs2)CC1`, with -28.5%.
The value for `O=C(C1=C[C@H](c2coc3ccccc3c2=O)C[C@H](OCc2ccc(CO)cc2)O1)N1CCN(Cc2ccccc2)CC1` was -63.5% (active).
For the compound `CC(=O)Nc1ccc(S(=O)(=O)Nc2ccc(N3CCCCC3)cc2)cc1`, the activity change is 0%.
Then `COc1ccc(S(=O)(=O)NC(=O)C2(C)CCN2C(=O)c2ccccc2CCc2ccccc2)cc1` (centres undefined), with 22.1%; and `Cc1ccc2nc(SCC(=O)N3CCN(c4ccccc4)CC3)nc(=O)n2c1`, with -22.4%; and `CCOC(=O)C1(Cc2ccccc2C(F)(F)F)CCN(C(=O)c2cc(C)n(C)n2)CC1`, with 58%.
The value for `CCOc1ccc(N2C(=O)CC(N(CCc3ccc(OC)c(OC)c3)C(=S)Nc3ccccc3)C2=O)cc1` (centres undefined) was 44.8%; that for `CC(=O)Oc1ccc(OC(C)=O)c2c1C1C=CC2CC1` was -13.5%; that for `CCOC(=O)c1ccc(CS(=O)c2ccc(Cl)cc2)o1` (centres undefined) was -4.53%.
As for `CCN1CCN(CCNC(=O)c2ccc3c(c2)NC(=O)/C(=C\c2cccc(Cl)c2)S3)CC1`, the activity change was 12.3%.
Then `COCCNC(=O)/C(C#N)=C/c1nc(N(C)C)n(-c2ccc(F)cc2)c1Cl`, with -69.9% (active); and `CCCCNC(=O)C[C@@H]1C[C@@]2(C(=O)OCC)CCC=C2N(Cc2cccc3ccccc23)C1=O`, with -0.516%; and `CC(=O)Nc1cnc(-c2ccc(O)cc2C)cn1`, with -15.7%.
As to `CC1CN(C(=O)CCC(=O)NC2CCN(Cc3ccccc3)CC2)c2ccccc2O1` (centres undefined), the activity change was -3.91%.
